Test results as given in the supplement of paper PMC10849652.
Of roughly 7,900 targets only a part is listed; those with a hit were picked by preference. About 0.6% of all pairs of compound and target were hits. A number with no mark means an inactive call.

What was measured:
Test in all cases: log2 fold change, soluble protein after heating vs DMSO (PISA); higher = thermal stabilisation; K562 cells, 10 uM, 30 min; active = over 0.2 and 3.5 SD of the protein, either way, in both replicates (recomputed)
[1] = compound: COC1=CC=C(C=C1)CN2C=CC3=C2C=C(C=C3)C(=O)NO
Method in brief: (§1)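 K562 cells at 2×10^6 cells/mL were exposed to 10 μM compound for 30 min, then aliquots were heated for 3 min across 48°C-58°C, pooled, and extracted in PBS containing 0.5% NP-40 at 4°C. The supernatant after 21,000xg for 90 min was taken as soluble protein and measured by TMTpro 16plex LC-MS/MS with channel sums equalised. Thermal stability is reported relative to control samples, with values from duplicates. Fold changes are given on a log2 scale.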

filanesib = compound: CON(C)C(=O)N1N=C(c2cc(F)ccc2F)S[C@@]1(CCCN)c1ccccc1 [filanesib]
Method in brief: as §1

zotarolimus = compound: CO[C@H]1C[C@@H]2CC[C@@H](C)[C@@](O)(O2)C(=O)C(=O)N2CCCC[C@H]2C(=O)O[C@H]([C@H](C)C[C@@H]2CC[C@H](n3cnnn3)[C@H](OC)C2)CC(=O)[C@H](C)/C=C(\C)[C@@H](O)[C@@H](OC)C(=O)[C@H](C)C[C@H](C)/C=C/C=C/C=C/1C [zotarolimus]
Method in brief: as §1

idasanutlin = compound: COc1cc(C(=O)O)ccc1NC(=O)[C@@H]1N[C@@H](CC(C)(C)C)[C@](C#N)(c2ccc(Cl)cc2F)[C@H]1c1cccc(Cl)c1F [idasanutlin]
Method in brief: as §1

alisertib = compound: COc1cc(Nc2ncc3c(n2)-c2ccc(Cl)cc2C(c2c(F)cccc2OC)=NC3)ccc1C(=O)O [alisertib]
Method in brief: as §1

[2] = compound: COc1cc2nc(-c3cc(F)ccc3O)nc(N[C@@H]3CNC[C@H]3C(C)(C)O)c2cc1OC
Method in brief: as §1

gefitinib = compound: COc1cc2ncnc(Nc3ccc(F)c(Cl)c3)c2cc1OCCCN1CCOCC1 [gefitinib]
Method in brief: as §1

[3] = compound: COc1cccc2cc(-c3nc([C@H]4CC[C@H](C(=O)O)CC4)n4ncnc(N)c34)[nH]c12
Method in brief: as §1

lapatinib = compound: CS(=O)(=O)CCNCc1ccc(-c2ccc3ncnc(Nc4ccc(OCc5cccc(F)c5)c(Cl)c4)c3c2)o1 [lapatinib]
Method in brief: as §1

pictilisib = compound: CS(=O)(=O)N1CCN(Cc2cc3nc(-c4cccc5[nH]ncc45)nc(N4CCOCC4)c3s2)CC1 [pictilisib]
Method in brief: as §1

UniProt Q13795, sequence (Q13795 whole entry, looked up): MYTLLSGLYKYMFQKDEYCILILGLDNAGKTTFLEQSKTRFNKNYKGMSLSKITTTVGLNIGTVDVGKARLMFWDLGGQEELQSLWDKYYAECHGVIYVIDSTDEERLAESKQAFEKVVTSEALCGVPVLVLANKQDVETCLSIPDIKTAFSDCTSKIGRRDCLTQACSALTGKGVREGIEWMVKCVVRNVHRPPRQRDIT
UniProt P56211, sequence (P56211 whole entry, looked up): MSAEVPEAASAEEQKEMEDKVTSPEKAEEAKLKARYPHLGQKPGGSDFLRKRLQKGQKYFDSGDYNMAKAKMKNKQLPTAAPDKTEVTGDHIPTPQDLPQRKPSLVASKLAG
UniProt P11117, sequence (P11117 whole entry, looked up): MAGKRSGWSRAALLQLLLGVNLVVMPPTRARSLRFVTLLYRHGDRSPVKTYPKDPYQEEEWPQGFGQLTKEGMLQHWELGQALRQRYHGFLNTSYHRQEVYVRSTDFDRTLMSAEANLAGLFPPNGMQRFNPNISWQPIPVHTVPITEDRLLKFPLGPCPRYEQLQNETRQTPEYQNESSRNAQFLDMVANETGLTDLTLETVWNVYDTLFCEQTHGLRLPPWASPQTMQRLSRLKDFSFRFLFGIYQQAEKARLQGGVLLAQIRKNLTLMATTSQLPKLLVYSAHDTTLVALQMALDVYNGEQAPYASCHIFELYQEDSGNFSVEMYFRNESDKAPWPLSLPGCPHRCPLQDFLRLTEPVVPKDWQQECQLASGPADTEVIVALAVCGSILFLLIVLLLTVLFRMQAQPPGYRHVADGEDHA
UniProt O14981, sequence (O14981 whole entry, looked up): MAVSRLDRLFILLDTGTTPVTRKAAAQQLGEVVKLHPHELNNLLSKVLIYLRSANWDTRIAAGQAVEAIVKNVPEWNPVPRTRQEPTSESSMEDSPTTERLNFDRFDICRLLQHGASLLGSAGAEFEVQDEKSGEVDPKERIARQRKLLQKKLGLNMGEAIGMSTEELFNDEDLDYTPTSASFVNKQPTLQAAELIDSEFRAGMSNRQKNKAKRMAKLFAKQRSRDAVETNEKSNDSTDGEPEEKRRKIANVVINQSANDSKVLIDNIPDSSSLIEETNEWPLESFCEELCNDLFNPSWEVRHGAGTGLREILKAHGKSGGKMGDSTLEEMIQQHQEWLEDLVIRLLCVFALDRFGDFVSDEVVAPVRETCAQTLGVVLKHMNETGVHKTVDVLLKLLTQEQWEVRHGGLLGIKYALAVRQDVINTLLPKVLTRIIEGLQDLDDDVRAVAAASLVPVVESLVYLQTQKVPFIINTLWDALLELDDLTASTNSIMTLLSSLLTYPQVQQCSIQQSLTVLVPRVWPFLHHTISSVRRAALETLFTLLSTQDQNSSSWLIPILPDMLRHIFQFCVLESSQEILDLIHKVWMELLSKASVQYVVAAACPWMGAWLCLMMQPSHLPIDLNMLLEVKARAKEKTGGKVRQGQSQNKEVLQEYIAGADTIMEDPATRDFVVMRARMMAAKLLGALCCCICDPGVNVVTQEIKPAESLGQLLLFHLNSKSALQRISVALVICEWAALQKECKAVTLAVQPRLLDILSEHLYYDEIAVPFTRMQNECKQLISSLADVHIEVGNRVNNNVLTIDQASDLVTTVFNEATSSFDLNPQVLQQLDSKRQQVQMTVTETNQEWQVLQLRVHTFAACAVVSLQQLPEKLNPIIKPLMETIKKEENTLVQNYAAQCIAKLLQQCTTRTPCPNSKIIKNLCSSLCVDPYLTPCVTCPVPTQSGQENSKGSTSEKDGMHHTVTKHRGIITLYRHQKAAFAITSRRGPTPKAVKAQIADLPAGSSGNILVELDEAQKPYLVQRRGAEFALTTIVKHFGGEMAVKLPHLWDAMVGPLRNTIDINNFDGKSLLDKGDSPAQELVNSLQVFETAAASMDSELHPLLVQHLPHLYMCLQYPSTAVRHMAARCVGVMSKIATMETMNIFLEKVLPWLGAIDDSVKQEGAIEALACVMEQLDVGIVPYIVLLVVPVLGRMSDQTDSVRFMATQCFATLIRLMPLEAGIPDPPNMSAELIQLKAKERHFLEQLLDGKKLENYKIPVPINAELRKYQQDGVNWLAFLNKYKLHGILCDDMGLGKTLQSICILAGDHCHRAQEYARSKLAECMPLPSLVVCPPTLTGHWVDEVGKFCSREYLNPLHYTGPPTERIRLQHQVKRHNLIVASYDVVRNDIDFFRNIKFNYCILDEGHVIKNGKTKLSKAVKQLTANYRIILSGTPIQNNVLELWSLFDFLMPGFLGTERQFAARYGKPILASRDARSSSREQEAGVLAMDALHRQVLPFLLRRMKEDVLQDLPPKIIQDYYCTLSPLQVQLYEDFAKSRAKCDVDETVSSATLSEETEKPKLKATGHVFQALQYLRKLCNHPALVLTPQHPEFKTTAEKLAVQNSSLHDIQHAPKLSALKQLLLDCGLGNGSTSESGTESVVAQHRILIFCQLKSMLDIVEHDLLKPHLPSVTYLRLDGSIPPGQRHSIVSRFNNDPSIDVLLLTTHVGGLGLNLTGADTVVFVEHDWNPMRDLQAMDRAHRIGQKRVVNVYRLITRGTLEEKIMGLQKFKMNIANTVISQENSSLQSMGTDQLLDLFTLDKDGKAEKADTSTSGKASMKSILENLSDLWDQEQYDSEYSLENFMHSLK
UniProt Q9Y3D8, sequence (Q9Y3D8 whole entry, looked up): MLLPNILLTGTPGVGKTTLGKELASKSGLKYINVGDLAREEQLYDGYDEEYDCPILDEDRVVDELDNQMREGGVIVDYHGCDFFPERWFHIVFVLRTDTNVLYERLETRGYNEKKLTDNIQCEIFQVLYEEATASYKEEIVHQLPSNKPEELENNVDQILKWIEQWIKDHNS
UniProt Q13685, sequence (Q13685 whole entry, looked up): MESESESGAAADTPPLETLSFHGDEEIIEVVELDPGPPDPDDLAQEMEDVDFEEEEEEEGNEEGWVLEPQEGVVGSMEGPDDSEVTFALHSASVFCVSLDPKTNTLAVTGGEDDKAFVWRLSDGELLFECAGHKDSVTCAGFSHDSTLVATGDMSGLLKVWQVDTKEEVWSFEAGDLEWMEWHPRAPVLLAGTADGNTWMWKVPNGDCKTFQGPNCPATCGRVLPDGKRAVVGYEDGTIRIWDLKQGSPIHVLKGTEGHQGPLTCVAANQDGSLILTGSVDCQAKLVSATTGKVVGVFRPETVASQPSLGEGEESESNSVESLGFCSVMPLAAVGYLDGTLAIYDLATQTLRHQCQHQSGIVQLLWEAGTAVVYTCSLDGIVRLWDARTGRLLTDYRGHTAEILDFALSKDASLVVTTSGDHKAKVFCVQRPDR
UniProt Q93084, sequence (Q93084 whole entry, looked up): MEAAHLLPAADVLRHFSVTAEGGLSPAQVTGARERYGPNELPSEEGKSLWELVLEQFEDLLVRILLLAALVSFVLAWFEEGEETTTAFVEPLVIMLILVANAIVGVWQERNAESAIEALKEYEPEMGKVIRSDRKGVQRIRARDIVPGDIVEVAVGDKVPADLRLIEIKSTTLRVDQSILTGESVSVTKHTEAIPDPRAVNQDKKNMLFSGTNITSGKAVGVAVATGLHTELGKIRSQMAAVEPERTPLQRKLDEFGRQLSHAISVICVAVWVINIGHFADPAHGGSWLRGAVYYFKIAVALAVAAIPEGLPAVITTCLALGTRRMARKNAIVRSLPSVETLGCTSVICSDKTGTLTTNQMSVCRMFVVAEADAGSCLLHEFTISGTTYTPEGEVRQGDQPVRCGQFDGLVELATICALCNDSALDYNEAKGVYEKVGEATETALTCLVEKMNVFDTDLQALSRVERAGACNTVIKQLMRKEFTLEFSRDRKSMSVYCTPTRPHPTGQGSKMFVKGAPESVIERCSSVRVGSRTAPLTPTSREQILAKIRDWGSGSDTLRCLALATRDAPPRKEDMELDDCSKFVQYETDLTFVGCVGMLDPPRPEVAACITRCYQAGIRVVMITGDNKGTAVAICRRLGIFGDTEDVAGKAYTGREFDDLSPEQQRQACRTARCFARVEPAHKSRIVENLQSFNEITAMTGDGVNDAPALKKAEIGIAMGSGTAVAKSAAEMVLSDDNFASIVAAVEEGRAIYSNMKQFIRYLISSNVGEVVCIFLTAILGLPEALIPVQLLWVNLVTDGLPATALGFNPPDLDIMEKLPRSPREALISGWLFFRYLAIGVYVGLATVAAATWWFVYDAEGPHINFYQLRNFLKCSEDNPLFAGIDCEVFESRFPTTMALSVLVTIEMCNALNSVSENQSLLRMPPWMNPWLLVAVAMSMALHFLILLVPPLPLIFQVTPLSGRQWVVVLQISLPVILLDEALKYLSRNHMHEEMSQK
UniProt Q9Y2Y0, sequence (Q9Y2Y0 whole entry, looked up): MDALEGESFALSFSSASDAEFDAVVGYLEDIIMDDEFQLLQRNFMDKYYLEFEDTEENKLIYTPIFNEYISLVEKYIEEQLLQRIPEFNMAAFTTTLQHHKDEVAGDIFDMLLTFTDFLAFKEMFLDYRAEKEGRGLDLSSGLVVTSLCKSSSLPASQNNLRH
UniProt P15291, sequence (P15291 whole entry, looked up): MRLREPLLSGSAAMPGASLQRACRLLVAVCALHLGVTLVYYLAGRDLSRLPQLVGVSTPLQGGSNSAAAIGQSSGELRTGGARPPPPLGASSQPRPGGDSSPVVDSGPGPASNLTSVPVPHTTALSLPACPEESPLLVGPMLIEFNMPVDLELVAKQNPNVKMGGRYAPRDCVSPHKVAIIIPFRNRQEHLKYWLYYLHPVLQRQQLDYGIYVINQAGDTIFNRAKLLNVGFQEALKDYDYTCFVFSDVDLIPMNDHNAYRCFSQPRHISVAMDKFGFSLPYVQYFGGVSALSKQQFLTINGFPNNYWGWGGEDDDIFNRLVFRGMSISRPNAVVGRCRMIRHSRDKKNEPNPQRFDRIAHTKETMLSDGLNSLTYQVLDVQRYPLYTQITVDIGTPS
UniProt Q6QNY0, sequence (Q6QNY0 whole entry, looked up): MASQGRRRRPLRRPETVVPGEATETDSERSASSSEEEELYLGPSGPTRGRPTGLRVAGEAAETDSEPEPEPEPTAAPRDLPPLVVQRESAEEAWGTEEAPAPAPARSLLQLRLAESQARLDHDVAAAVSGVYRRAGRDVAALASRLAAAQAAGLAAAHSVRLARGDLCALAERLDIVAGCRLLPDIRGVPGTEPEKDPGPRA

| Target | log2 fold change [1] | log2 fold change (filanesib) | log2 fold change (zotarolimus) | log2 fold change (idasanutlin) | log2 fold change (alisertib) | log2 fold change [2] | log2 fold change (gefitinib) | log2 fold change [3] | log2 fold change (lapatinib) | log2 fold change (pictilisib) |
| --- | --- | --- | --- | --- | --- | --- | --- | --- | --- | --- |
| B4GALT1 (UniProt P15291) | -0.04 | 0.014 | 0.067 | 0 | 0.051 | -0.037 | 0.022 | 0.021 | 0.042 | 0.128 |
| ANKZF1 (UniProt Q9H8Y5) | -0.005 | 0.249 | 0.048 | 0.235 | -0.034 | 0.042 | -0.001 | -0.022 | -0.046 | -0.002 |
| ACBD6 (UniProt Q9BR61) | 0.099 | 0.034 | 0.016 | 0.09 | -0.088 | 0.133 | -0.018 | -0.271 | -0.14 | 0.012 |
| AK6 (UniProt Q9Y3D8) | 0.009 | -0.052 | 0.003 | 0.012 | -0.035 | 0.053 | 0.03 | 0.006 | -0.049 | -0.01 |
| ADPRHL2 (UniProt Q9NX46) | 0.111 | -0.08 | 0.022 | -0.06 | 0.009 | 0.245 (active) | -0.028 | 0.012 | 0.03 | 0.078 |
| ANAPC2 (UniProt Q9UJX6) | 0.026 | -0.042 | 0.012 | -0.047 | -0.074 | -0.038 | -0.034 | -0.004 | 0.059 | 0.015 |
| BTAF1 (UniProt O14981) | 0.018 | -0.006 | -0.004 | -0.095 | 0.175 | 0.093 | -0.045 | -0.028 | -0.01 | -0.032 |
| ACSL1 (UniProt P33121) | -0.014 | -0.08 | 0.038 | -0.017 | 0.015 | -0.261 | 0.024 | 0.024 | 0.017 | 0.041 |
| BPHL (UniProt Q86WA6) | -0.118 | -0.018 | 0.017 | -0.007 | 0.004 | 0.081 | 0.049 | -0.056 | -0.033 | 0.033 |
| ATP6AP1 (UniProt Q15904) | -0.099 | -0.064 | 0.025 | 0.009 | 0.166 | -0.068 | -0.009 | -0.057 | 0.019 | -0.017 |
| AAMP (UniProt Q13685) | -0.031 | 0.003 | 0.029 | -0.052 | -0.049 | -0.027 | 0.026 | 0.033 | 0.024 | -0.002 |
| APH1A (UniProt Q96BI3) | 0.101 | -0.039 | -0.062 | 0.005 | -0.228 | -0.236 | 0.043 | 0.059 | 0.091 | 0.013 |
| AKR1C2 (UniProt P52895) | 0.706 (active) | 0.259 | 0.097 | -0.015 | -0.012 | -0.013 | 0.044 | -0.012 | 0.068 | 0.165 |
| ACP2 (UniProt P11117) | -0.034 | -0.121 | -0.016 | -0.026 | 0.036 | -0.002 | 0.001 | 0.053 | 0.038 | -0.031 |
| APLP2 (UniProt Q06481) | 0.036 | 0.219 (active) | 0.002 | 0.058 | -0.039 | 0.038 | 0.106 | -0.04 | 0.09 | 0.091 |
| ADD3 (UniProt Q9UEY8) | 0.018 | 0.059 | -0.074 | 0.02 | -0.063 | 0.057 | 0.021 | 0.063 | -0.006 | 0.075 |
| BLOC1S3 (UniProt Q6QNY0) | -0.013 | -0.066 | -0.014 | -0.149 | 0.005 | -0.018 | 0.048 | 0.058 | -0.007 | 0.126 |
| ACSL5 isoform 3 (UniProt Q9ULC5) | -0.023 | -0.118 | 0.073 | -0.148 | -0.009 | -0.259 | 0.068 | 0.074 | 0.074 | 0.065 |
| ARL2BP (UniProt Q9Y2Y0) | 0.287 | -0.061 | 0.062 | -0.012 | -0.074 | -0.049 | 0.028 | 0.02 | -0.025 | 0.098 |
| ARPP19 (UniProt P56211) | 0.294 (active) | 0.033 | -0.016 | 0.002 | -0.061 | -0.184 | -0.007 | 0.075 | -0.01 | -0.073 |
| BAP1 (UniProt Q92560) | 0.032 | 0.111 | 0.046 | 0.164 | -0.112 | -0.006 | -0.055 | -0.024 | 0.119 | 0.062 |
| ARFGAP2 (UniProt Q8N6H7) | -0.067 | 0.024 | -0.005 | -0.029 | -0.058 | 0.156 | -0.004 | -0.064 | -0.001 | 0.013 |
| ATL2 (UniProt Q8NHH9) | -0.006 | -0.03 | 0.026 | -0.052 | 0.008 | 0.148 | 0.016 | 0.034 | -0.039 | 0.003 |
| ATP2A3 isoform 2 (UniProt Q93084) | -0.016 | -0.118 | -0.009 | -0.027 | -0.082 | -0.004 | -0.029 | 0.02 | -0.002 | 0.027 |
| ABCB6 (UniProt Q9NP58) | -0.007 | -0.077 | 0.055 | -0.137 | -0.069 | 0.058 | -0.011 | 0.024 | -0.005 | 0.06 |
| BCLAF1 (UniProt Q9NYF8) | -0.107 | 0.103 | 0.068 | 0.127 | 0.074 | -0.215 | 0.01 | 0.033 | 0.101 | -0.109 |
| ARFRP1 (UniProt Q13795) | 0.127 | -0.261 (active) | 0.02 | -0.168 | 0.111 | 0.039 | -0.016 | -0.024 | 0.071 | 0.168 |
| ARF4 (UniProt P18085) | 0.007 | -0.061 | 0.006 | -0.153 | -0.023 | 0.17 | -0.005 | 0.019 | 0.037 | 0.035 |
| B4GALNT1 (UniProt Q00973) | 0.023 | 0.092 | 0.081 | 0.093 | -0.063 | -0.045 | 0.119 | 0.112 | 0.097 | -0.045 |
